Reference: PubChem BioAssay (NCI)
This is part of a sample that, as a whole, favours compounds with a hit. Of some 83,000 tested, about 20% had one in any assay.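 Negative percent growth values reflect cell death: -40 means 40% of the cells present at the start died, and -100 means all died.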 Values without a mark were called inactive. Activity calls are given as the source filed them. The calls were made as follows: active = growth percent below 10; inactive = the rest.

How the values were obtained:
Experiment in all cases: NCI-60 one-dose screen, 48 h (100 = growth as untreated, 0 = no growth, -100 = all killed)
[1] = tested on: NCI-H23 lung; settings: 10 µM unless noted
[2] = tested on: NCI-H226 lung; settings: 10 µM unless noted
[3] = tested on: NCI-H322M lung; settings: 10 µM unless noted
[4] = tested on: HOP-62 NSCLC; settings: 10 µM unless noted
[5] = tested on: NCI-H460 lung; settings: 10 µM unless noted
[6] = tested on: HOP-92 NSCLC; settings: 10 µM
[7] = tested on: NCI-H522 lung; settings: 10 µM unless noted
[8] = tested on: A549/ATCC NSCLC; settings: 10 µM unless noted
[9] = tested on: 786-0 renal; settings: 10 µM unless noted
[10] = tested on: COLO 205 colon; settings: 10 µM unless noted

CCC1=Cc2cc(OC)ccc2OC12C=Cc1cc(OC)ccc1O2 (stereo not given)
growth [1]: 17% | growth [2]: 65.4% | growth [3]: 50.2% | growth [4]: 64.3% | growth [5]: 4.15% (active) | growth [6]: 57.3% | growth [7]: -23.9% (active) | growth [8]: 26.5% | growth [9]: 37.3% | growth [10]: -6.28% (active)

Oc1ccc(CSc2nnc(-c3ccc(Cl)cc3)n2-c2ccccc2)c2cccnc12
growth [1]: 31.2% | growth [2]: 50.9% | growth [3]: 41.6% | growth [4]: 16.9% | growth [5]: 2.03% (active) | growth [6]: 16.3% | growth [7]: 36.4% | growth [8]: 26% | growth [9]: 44.2% | growth [10]: 88.9%

CN1CCN(Cc2ccc(NC(=O)c3cncc(C#Cc4cnc5ccc(OCC(C)(C)O)nn45)c3)cc2C(F)(F)F)CC1
growth [1]: -58.4% (active) | growth [2]: -64.1% (active) | growth [3]: -22.5% (active) | growth [4]: -9.7% (active) | growth [5]: -73.9% (active) | growth [6]: -18.6% (active) | growth [7]: -35.3% (active) | growth [8]: -45.3% (active) | growth [9]: -62.3% (active) | growth [10]: -70% (active)

O=C(O)c1ccc(-n2cc(CNc3cc(F)c(F)c(F)c3)c(-c3ccc(F)cc3)n2)cc1
growth [1]: 90% | growth [2]: 101% | growth [3]: 98% | growth [4]: 113% | growth [5]: 97.1% | growth [6]: 108% | growth [7]: 90.1% | growth [8]: 77.8% | growth [9]: 109% | growth [10]: 131%

COc1cc(Cn2cc3c(c2)-c2onc(CN4CCCC4)c2CC3)cc(OC)c1OC
growth [1]: 86% | growth [2]: 88.4% | growth [3]: 90.6% | growth [4]: 92.8% | growth [5]: 109% | growth [6]: 92.3% | growth [7]: 84.2% | growth [8]: 100% | growth [9]: 99.4% | growth [10]: 109%

CCCCCc1ccc(S(=O)(=O)Nc2cccc(-c3csc(NC(=O)CCCCCN4CCN(CCO)CC4)n3)c2)cc1
growth [1]: 81.1% | growth [2]: 92.7% | growth [3]: 87.5% | growth [4]: 85.1% | growth [5]: 23.9% | growth [6]: 62.7% | growth [7]: 77.2% | growth [8]: 74.5% | growth [9]: 68.3% | growth [10]: 72.8%

C#Cc1nc(C(C)=O)cs1
growth [1]: 102% | growth [2]: 99.7% | growth [3]: 106% | growth [4]: 103% | growth [5]: 106% | growth [6]: 111% | growth [7]: 92.1% | growth [8]: 108% | growth [9]: 98.6% | growth [10]: 115%

O=S(=O)(NCCNc1nccc(-n2cnc3ccccc32)n1)c1ccc(Br)cc1
growth [1]: 97.3% | growth [2]: 76.5% | growth [3]: 107% | growth [4]: 87.2% | growth [5]: 101% | growth [6]: 74.2% | growth [7]: 87.2% | growth [8]: 100% | growth [9]: 103% | growth [10]: 107%

CCCCCc1ccc(S(=O)(=O)Nc2cccc(-c3csc(NC(=O)CNCCN(C)C)n3)c2)cc1
growth [1]: 94.6% | growth [2]: 87.5% | growth [3]: 90.4% | growth [4]: 98.8% | growth [5]: 51.9% | growth [6]: 53% | growth [7]: 91% | growth [8]: 84.8% | growth [9]: 61.6% | growth [10]: 74.6%

CC1(C)CC[C@]2(CN)CC[C@]3(C)C(=CC[C@@H]4[C@@]5(C)CCCNC(C)(C)[C@@H]5CC[C@]43C)[C@H]2C1
growth [1]: 104% | growth [2]: 105% | growth [3]: 99% | growth [4]: 93.9% | growth [5]: 99.5% | growth [6]: 81.2% | growth [7]: 105% | growth [8]: 92.2% | growth [9]: 92.8% | growth [10]: 109%

COc1ccc(/C=C(/C)c2ccc3ccc(OC)cc3[o+]2)c(O)c1
growth [1]: 53.2% | growth [2]: 70.9% | growth [3]: 94.7% | growth [4]: 92.1% | growth [5]: 81.5% | growth [6]: 66.7% | growth [7]: 53.1% | growth [8]: 102% | growth [9]: 88.9% | growth [10]: 115%

CCc1ccc(SC2c3ccc(N(CC)CC)cc3Oc3nc(N)c(C#N)c(N)c32)cc1 (stereo not given)
growth [1]: -85.1% (active) | growth [2]: -84.1% (active) | growth [3]: -76.6% (active) | growth [4]: 3.17% (active) | growth [5]: -58.3% (active) | growth [6]: -44.1% (active) | growth [7]: -38.4% (active) | growth [8]: -0.807% (active) | growth [9]: -89.2% (active) | growth [10]: -52.8% (active)

COc1cc2c(cc1OC)C(Sc1ccc(C)cc1)c1c(nc(N)c(C#N)c1N)O2 (stereo not given)
growth [1]: -74.1% (active) | growth [2]: -1.22% (active) | growth [3]: -93.9% (active) | growth [4]: -1.58% (active) | growth [5]: -54.9% (active) | growth [6]: -31.8% (active) | growth [7]: -29% (active) | growth [8]: -38% (active) | growth [9]: -78.9% (active) | growth [10]: -28.5% (active)
